Test results: the OligoGym collection

target: WFDC12; experiment: pooled miR-30 sensor sort-seq; sequence = guide strand; conditions: shRNA
Note: reference of the scale not given here.

Point of comparison: AAGAACGAGAGACACCATGAGG, sensor-assay potency score (higher = more potent) -1.13. Against it:
- TGGTCTGTGTGACACTGGGGAG — lower, -1.92
- TGCAGGTAACAACACTTCCTTT — lower, -1.24
- TTGTCAGCTGGGCAAACCCCTG — lower, -1.97
- TGACACATCTTCATCCTTGTTT — higher, 0.329
- TTCACAGGAATCACACACTTGA — higher, -0.211
- TTGACACATCTTCATCCTTGTT — lower, -1.2
- AACTCCTTCCACAGCCACCAGG — lower, -1.44
- ATGGCCTTGACACATCTTCATC — lower, -1.78
- AACAACACTTCCTTTCCCCCAG — higher, -0.813
- TCCTCCTTCTTCCAGTTCCTTC — lower, -1.8

target: WFDC5; experiment: as above; conditions: shRNA

Point of comparison: TCTTCCTGCCAAAGACAGCAGG, sensor-assay potency score (higher = more potent) -1.27. Against it:
- TTTTGGTGGAGGAAGCAGCATG — higher, -0.976
- TGTAGCAGCACTTCCTGGTCAA — higher, 0.234
- TCAAGGGACACTGGCTGTCTTC — higher, -1.2
- TTCCTGGTCAAGGGACACTGGC — lower, -1.55
- TCTGTAGCAGCACTTCCTGGTC — higher, -0.738
- AGTCCTTGTGACACAGGTGGTT — lower, -1.67
- TGTCTTCCACGCACTGGTCAGG — higher, -1.15
- TGACACAGGTGGTTCATGGGGC — higher, 0.531
- TGGCTGTCTTCCACGCACTGGT — higher, -0.871
- TCTGAGTCCTTGTGACACAGGT — higher, -0.214
- TTTTTGCCCGAGCAGTCTGAGT — lower, -1.7

target: WFDC8; experiment: as above; conditions: shRNA

Point of comparison: TCTCTTTGGGACATAACCCTGG, sensor-assay potency score (higher = more potent) -0.176. Against it:
- TTGTCCATCCTTAACAATTAAC — lower, -1.71
- TGGATTCACAACATTTGTCTGT — higher, -0.069
- TACATTTCAGTCCACAATGTGA — lower, -1.04
- TTTTTGACTGTCCAGGCCCTGG — lower, -1.19
- TATTTGAAGGGTGTGCAGCGGT — higher, -0.17
- AAACCTTTTTTGACTGTCCAGG — lower, -1.14
- TTGGGTTTATCAATCTTGGTAC — higher, 0.104
- ATCTGTGTTACATGAGTCCGGA — lower, -0.285
- TTAACAATTAACATGCAGGCCG — lower, -0.341
- TTGTGTTTGATCTTCTTGGTCA — higher, 0.398
- TAACAATTAACATGCAGGCCGT — lower, -0.862

target: WFIKKN1; experiment: as above; conditions: shRNA

Point of comparison: TTGTAGAGCACCAGCTGCCCGA, sensor-assay potency score (higher = more potent) -1.47. Against it:
- TCTCTCGCTGGTGACTCTGCTT — higher, -0.761
- TTGCCATACATCTGATCAGGGC — higher, -0.931
- TCGTAGGTCTCAAAGCCGCGGG — higher, -1.25
